Values joined by “and” are separate entries in the source; they are usually repeats but may differ in a detail not shown here. Identical values can stand only once. This is part of a sample that, as a whole, favours compounds with a hit. Of some 79,000 tested, about 15% had one in any assay. Rule as the data show it: active = growth inhibition above about 70%; inactive = the rest.
Key:
[1] = NCI Yeast Anticancer Drug Screen. Data for the rad50 strain (AID 155);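 also: 0% = growth of vehicle-only cultures of the same strain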; conditions: S. cerevisiae rad50 strain growth inhibition; at 50.0 µM; active compounds read high
Procedure, shortened: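 Growth of the mutant yeast was measured after compound exposure and referenced to vehicle-treated cultures.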

[2] = NCI Yeast Anticancer Drug Screen. Data for the mec2-1 strain (AID 157); conditions: S. cerevisiae mec2-1 strain, at 50.0 µM, active compounds read high
Procedure, shortened: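 mec2-1 yeast strain, carrying an alteration in DNA damage repair or cell cycle control, was exposed to compounds; growth inhibition was measured relative to vehicle-treated controls.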

[3] = NCI Yeast Anticancer Drug Screen. Data for the sgs1 mgt1 strain (AID 161);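 also: 0% = growth of cultures given vehicle only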; conditions: S. cerevisiae sgs1 mgt1 strain, at 50.0 µM, active compounds read high
Procedure, shortened: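 This yeast growth screen uses a strain with defined DNA-repair lesions; compound-treated growth is compared with vehicle-treated growth.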

[4] = NCI Yeast Anticancer Drug Screen. Data for the cln2 rad14 strain (AID 165);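 also: 0% = growth equal to vehicle treated cultures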; conditions: S. cerevisiae cln2 rad14 strain, at 50.0 µM, active compounds read high
Procedure, shortened: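 Yeast carrying cln2 and rad14 alterations (cell cycle control and DNA damage repair) were exposed to compounds. Growth inhibition was measured against vehicle-treated controls.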

[5] = NCI Yeast Anticancer Drug Screen. Data for the bub3 strain (AID 167); conditions: S. cerevisiae bub3 mutant strain, at 50.0 µM, active compounds read high
Procedure, shortened: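 Whole-cell yeast assay. The mutant strain was incubated with compounds, and growth inhibition was determined by comparison with vehicle-treated cells.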

[6] = NCI Yeast Anticancer Drug Screen. Data for the mlh1 rad18 strain (AID 175); conditions: S. cerevisiae mlh1 rad18 strain growth inhibition; at 50.0 µM; active compounds read high
Procedure, shortened: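 Growth inhibition of the yeast strain was measured after compound exposure and expressed relative to vehicle-treated controls. The strain carries defined defects in DNA damage repair.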

Measured: growth inhibition

NC(Cn1ccc(=O)c(O)c1)C(=O)O (configuration not stated)
inactive: [1] 9.8% and -0.85% | [2] 18.6% and 5.7% | [3] 7.35% and 21.9% | [4] 13.2% and 6.8% | [5] 10.7% and 11.4% | [6] -90.2% and 4.3%

Cn1c(=O)c(Br)cn(C2OC(CO)C3OC32)c1=O (configuration not stated)
inactive: [1] -6.35% and -9.05% | [2] -0.8% and -4.2% | [3] 18.1% and 4.9% | [4] -19.4% and -15.4% | [5] 25.4% and -4.1% | [6] 4.15% and -0.65%

COCC1OC(OC)C(OC)C(OC)C1OC (configuration not stated)
inactive: [1] -4.45% and 3.1% | [2] -13% and -0.5% | [3] 8.35% and -0.1% | [4] -49.7% and 1.25% | [5] -21.1% and 1.3% | [6] -4.8% and -4.25%

NC(CCCc1ccccc1)C(=O)O (configuration not stated)
inactive: [1] 7.05% and 3.35% | [2] -7.4% and 0.65% | [3] -5.15% and 1.45% | [4] -77% and -22.5% | [5] 20.6% and -1.2% | [6] -26.9% and -10%

OC(CBr)C(O)C(O)C(O)CBr (configuration not stated)
inactive: [1] 13.9% and 16.8% | [2] 7.6% and -4.25% | [3] 4.15% and -11.3% | [4] 8.75% and -9.4% | [5] -10.8% and 0.2% | [6] -13% and -11.9%

Nc1ccc2nc[nH]c2c1
inactive: [1] -15.3% and 18.9% | [2] -7.6% and -4.65% | [3] -7.55% and -18.6% | [4] 14.7% and 16.6% | [5] 2.25% and -1% | [6] -0.9% and 14.3%

CCOC(=O)CNC(=O)C(Cc1ccccc1)NC(=O)c1ccccc1N (configuration not stated)
inactive: [1] 14% and 12.7% | [2] -1.7% and -2.6% | [3] -0.1% and 9.95% | [4] -5.4% and -6.3% | [5] 8.7% and 4.45% | [6] 7.25% and 4.15%

CCN1C(=O)C=CC1=O
inactive: [1] 3.4% and -19.9% | [2] -2.55% and 13.7% | [3] 11.8% and -8.5% | [4] 6.8% and -30% | [5] 8.8% and -25.5% | [6] 3.55% and -15.4%

COc1nc2c(c(=O)n1C)NC(C(O)C(O)CO)C=N2 (configuration not stated)
inactive: [1] -34.7% and -26.7% | [2] -20.6% and -33.5% | [3] -23.8% and -25.8% | [4] -5.05% and 8.25% | [5] -14.8% and -15.7% | [6] -23.4% and -17.4%

COc1cc2c(cc1OC)C(=O)C1COC(=O)C1C2 (configuration not stated)
inactive: [1] -17% and 0.6% | [2] -18.8% and -11.5% | [3] -8.7% and 14.8% | [4] -11.9% and 5.05% | [5] -6.2% and -4.85% | [6] 0.55% and 12.2%

O=C(NC(=O)C(C(=O)c1ccccc1)c1ccccc1)c1ccccc1 (configuration not stated)
inactive: [1] -3.95% and 2.65% | [2] 2.1% and -1.35% | [3] -6.9% and -12.2% | [4] 0.15% and 9.9% | [5] 5.6% and -4.05% | [6] -5.05% and -6.25%

CC1C2C=CC(C2)C1C(=O)O (configuration not stated)
inactive: [1] 5.15% and 13.9% | [2] 28.8% and 5.1% | [3] -0.05% and 5.85% | [4] -42% and 9.65% | [5] 7.8% and -1.95% | [6] 7.1% and 11.2%

Oc1ccccc1-c1nc2ccccc2o1
inactive: [1] 4.85% and 8.3% | [2] -10.8% and -25.2% | [3] -13.8% and 7.15% | [4] -6.75% and 1.4% | [5] 1.05% and 24.3% | [6] 3.6% and 0.9%

C1CCC(N2CN(C3CCCCC3)C2)CC1
inactive: [1] 7.7% and 0.05% | [2] -11.9% and 0.5% | [3] -17.1% and -8.8% | [4] -14.5% and 10.3% | [5] -8.85% and -19.4% | [6] -31.8% and 18%

C1OC2COCOC2C2OCOCC2O1 (configuration not stated)
inactive: [1] -22.8% and -3% | [2] -17.2% and -9.95% | [3] -17.4% and -7.85% | [4] -33.5% and -14.5% | [5] -13.3% and 0.85% | [6] -4.45% and -4.65%

Cc1cc(Cc2cc(C)c(O)c(C(=O)O)c2)cc(C(=O)O)c1O
inactive: [1] 0.25% and -7.15% | [2] 10.1% and -0.4% | [3] 2.35% and 0.2% | [4] -91.8% and -2.45% | [5] 27.3% and 4.85% | [6] 7.05% and -16.3%

Nc1nc2nccnc2c(=O)[nH]1
inactive: [1] -10.2% and 6.15% | [2] 47% and -1.65% | [3] 1.55% and -5.7% | [4] -18.6% and -0.35% | [5] -24.9% and 1.45% | [6] -15.2% and -0.8%

NCCCNCCCCNCCCN
inactive: [1] 14.1% and -12.6% | [2] 30.6% and -27.4% | [3] 14.2% and -14.9% | [4] 8.5% and -10.2% | [5] 28% and -15.6% | [6] 19.6% and 3%

CC1CCOS(=O)O1 (configuration not stated)
inactive: [1] 6.55% and -13.5% | [2] -15% and 6.9% | [3] 19.1% and -9.65% | [4] 12.1% and 11.6% | [5] -4.45% and 7.7% | [6] 18.2% and -7%

Nc1ccc(CCc2ccc(N)cc2)cc1
inactive: [1] 2.95% and -24.4% | [2] -6.85% and -19.4% | [3] -34.4% and -18.4% | [4] -48.5% and -20.8% | [5] 7.35% and -18.9% | [6] 12.2% and -8.65%

Cc1ccc(S(=O)(=O)NN)cc1
inactive: [1] -8.7% and 9.3% | [2] 2.3% and -9.9% | [3] -3.6% and 5.7% | [4] 2.5% and 6.7% | [5] -30.2% and 16.4% | [6] -20% and 5.9%

Cc1ccc(S(=O)(=O)N2CCCCCC2)cc1
inactive: [1] 10.8% and -9.2% | [2] 15.8% and -2.65% | [3] -13.7% and -5.75% | [4] 1.6% and -7.75% | [5] -6.7% and -2.85% | [6] -10.6% and -0.45%
